In all, about 2,100 compounds went through this assay and about 760 (36%) were called active. A selection follows. Unmarked numbers belong to inactive results.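 The calls were made as follows: active = thallium-flux fluorescence traces judged by eye to show enhanced or reduced glutamate response, manual score 1 or -1, so both directions (some results past the limit were not filed as active); inactive = the rest, including fluorescent or raised-baseline compounds.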
Test: non-GIRK thallium flux modulation in mGlu8 cells, confirmation, counter-screen for GIRK activator project, cell-based, HEK-293 rmGlu8, no GIRK (AID 623868);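 also: extra codes mark interference with 3 for fluorescent and 4 for baseline rise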
Details: thallium flux fluorescence, at 10 µM, actives lie on both sides, codes: 1 enhancer, -1 blocker, 0 none, thallium stimulus containing EC20 glutamate

Row | Structure (SMILES) | manual score
1 | COC(=O)CSc1nc2ncccc2[nH]1 | 0
2 | COc1ccc(-n2nnnc2SCC(=O)N2CCOCC2)cc1 | 0
3 | CN(C(=S)NC(=O)CCCOc1ccc(Cl)cc1Cl)c1ccccc1 | 1 (active)
4 | CC(C)Oc1ccc(C2CC(=O)N(c3ccccc3)C2=O)cc1 (configuration not stated) | 0
5 | Cc1cccc(NC(=O)CN(c2ccc(C(C)C)cc2)S(=O)(=O)c2c(C)nn(C)c2C)n1 | 0
6 | Cc1cccc(/C=C/C(=O)c2cc(Br)ccc(=O)c2O)c1 | 1 (active)
7 | CCCCNC(=S)NC(=O)c1ccccc1Br | 1 (active)
8 | O=C(NC(=S)N1CCN(Cc2ccccc2)CC1)c1ccccc1 | 1 (active)
9 | Cc1ccc(CN2C3=NCCCN3c3ccccc32)cc1 | 0
10 | O=C(CSc1ccc2ccccc2c1Br)Nc1cccc(S(=O)(=O)NC2=NCCCCC2)c1 | 1 (active)
11 | CCOC(=O)CSc1nc(C)c2cc(OC)ccc2n1 | 0
12 | CC(C)OCCCNC(=O)c1cccc(NC(=O)c2ccccc2)c1 | 0
13 | O=C(N/N=C/c1ccc([N+](=O)[O-])s1)c1cccc(Br)c1 | 0.5
14 | COC(=O)c1ccccc1NC(=S)NC(=O)c1ccc(C)cc1 | 1 (active)
15 | CCCCCCn1cnc2c(c1=O)c1nc3ccccc3nc1n2/N=C/c1ccco1 | 0
16 | Cc1c(C2Nc3ccccc3NC3=C2C(=O)CC(C)(C)C3)cnn1C (configuration not stated) | 0
17 | CCOC(=O)N1CCN(c2ccc3nnnn3n2)CC1 | 0
18 | CCOC(=O)c1cccc(NC(=O)CSc2nnc(C3CCCCC3)n2C)c1 | -1 (active)
19 | O=C(CN1C(=O)c2ccccc2C1=O)Nc1sc2c(c1C(=O)NCC1CCCO1)CCC2 (configuration not stated) | 0
20 | COc1cc(/C=C2\SC(=S)NC2=O)ccc1OS(=O)(=O)c1ccccc1 | 1 (active)
21 | Cc1cc(O)c(C(C[N+](=O)[O-])c2ccc(Cl)cc2Cl)c(=O)o1 (configuration not stated) | 0
22 | CCN(CC)c1ccc2c(c1)OC(N)=C(C#N)C2c1cccnc1 (configuration not stated) | 3
23 | O=C(c1cc2nc(-c3ccccc3)cc(-c3ccccc3)n2n1)N1CCN(C(=O)c2ccco2)CC1 | -0.5
24 | CCOc1ccccc1-c1c2cc(O)c(=O)cc-2oc2cc(O)c(O)cc12 | 0

Row | Structure (SMILES) | manual score
25 | CCOC(=O)N1CCN(c2c(F)cc3[nH]c(=S)[nH]c3c2Br)CC1 | 0
26 | CCOC(=O)c1c(NC(=S)Nc2ccccc2)sc2c1CCCCC2 | 1 (active)
27 | Cc1ccccc1NC(=O)C(=O)NC(C)CCc1ccccc1 (configuration not stated) | 0
28 | Cc1cc(C(F)(F)F)c2c(=O)[nH]c(=O)n(Cc3ccccc3)c2n1 | 0
29 | CCOC(=O)c1ccc(N2C(=O)C(O)=C(C(C)=O)C2c2ccccc2)cc1 (configuration not stated) | -0.5
30 | Cc1ccc(C2CC2C(=O)NNC(=S)Nc2ccc(Cl)cc2)cc1 (configuration not stated) | 0.5
31 | Cc1cc(/C=c2/sc3nc4ccccc4n3c2=O)c(C)n1-c1ccccn1 | 0
32 | COC(=O)c1ccccc1NC(=S)NC(NC(=O)c1ccco1)C(Cl)(Cl)Cl (configuration not stated) | 1 (active)
33 | CCOC(=O)C(C)Oc1ccc2c(CC)cc(=O)oc2c1C (configuration not stated) | -0.5
34 | COC(=O)[C@H](CC(C)C)NC(=O)Nc1ccc2c(c1)OCCO2 | 0
35 | O=C(NC(=S)Nc1ccc(N2CCCCC2)c(Cl)c1)c1cccs1 | 1 (active)
36 | O=C(CSc1nnc(-c2c[nH]c3ccccc23)n1-c1ccc(F)cc1)NCc1ccco1 | -1 (active)
37 | CN(C)c1nc2ccccc2c(N)c1-c1ccccc1 | 0
38 | CC12CN(Cc3ccccc3)CC(C)(CN(Cc3ccccc3)C1)C2=NO | 0
39 | C=CCOc1cccc(C2/C(=C(/O)c3ccc(C)cc3)C(=O)C(=O)N2CCN2CCOCC2)c1 (configuration not stated) | 0
40 | CCc1cc(-c2n[nH]c(C)c2-c2nc3ccccc3n2C)c(O)c(CN2CCN(C)CC2)c1O | 0
41 | O=C(CN1C(=O)c2cccc3cccc(c23)C1=O)N1CCN(c2ccccn2)CC1 | 3
42 | O=c1c2cccnc2[nH]c(=S)n1CCCN1CCN(c2ccc(F)cc2)CC1 | 1 (active)
43 | CNC(=S)N/N=C(\C)c1ccc(Cl)s1 | 1 (active)
44 | Cc1ccc(C(=O)NC(=S)Nc2ccccc2C(F)(F)F)cc1C | 1 (active)
45 | COc1ccc(-c2c3c(=O)n(C)c(=O)n(C)c3cn2-c2ccccc2)cc1 | 0
46 | Cc1nc2ccccn2c1-c1csc(NCc2ccco2)n1 | -0.5
47 | CCc1nnc(NC(=O)CSc2nnc(-c3c[nH]c4ccccc34)n2CC)s1 | 0
48 | CCOc1ccc(-n2c(SCc3nc(-c4cccs4)no3)nnc2-c2ccncc2)cc1 | 0

Row | Structure (SMILES) | manual score
49 | COC(=O)c1c(NS(=O)(=O)c2cccs2)sc2c1CCCC2 | 1 (active)
50 | Oc1ccc2ccccc2c1N=Nc1ccccn1 | 1 (active)
51 | Oc1cccc(Nc2nc(NCC3CCCO3)c3ccccc3n2)c1 (configuration not stated) | 0
52 | COc1ccc(C2=Nn3c(nnc3C3CCCCC3)SC2)cc1OC | -1 (active)
53 | Cc1cc([N+](=O)[O-])ccc1-c1ccc(C2Nc3ccccc3C(=O)N2O)o1 (configuration not stated) | 1 (active)
54 | Cc1ccc(NC(=O)Cc2c(Cl)cccc2Cl)cc1S(=O)(=O)N(C)C | 0
55 | CCOc1ccc(Nc2ncnc(N)n2)cc1 | 0
56 | Cn1c(=O)c(NCCO)c2c3c(cccc31)C(=O)c1ccccc1-2 | 3
57 | Cc1cc([N+](=O)[O-])ccc1NC(=S)NC(=O)Cc1ccccc1 | 1 (active)
58 | COCCCN1C(=O)C(=O)/C(=C(/O)c2ccc(C)cc2)C1c1ccccc1 (configuration not stated) | -1 (active)
59 | CCOC(=O)C(CCCCOc1cccc(CC)c1)C(=O)OCC | 0
60 | CC(C)n1c(-c2ccc(C(C)(C)C)cc2)n[nH]c1=S | 1 (active)
61 | O=C1c2ccccc2C(Nc2ccc3c(c2)OCCO3)N1Cc1ccccc1 (configuration not stated) | 0
62 | CCn1c(SCC(N)=O)nc2c(c1=O)C1(CCCC1)Cc1ccccc1-2 | 0
63 | S=c1[nH]cnc2scc(-c3ccccc3)c12 | 1 (active)
64 | Cc1ccc(S(=O)(=O)N2CCN(C)CC2)cc1-c1nnc2c3ccccc3c(C)nn12 | 0
65 | CCCCn1c(SCC(=O)NCc2ccco2)nc2ccccc2c1=O | 1 (active)
66 | O=C(Nn1cnnc1)c1cc2cc(Br)ccc2oc1=O | 0
67 | O=C(NC(=S)Nn1cnc2c(cnn2-c2ccccc2)c1=O)c1ccc(Oc2ccccc2)cc1 | 1 (active)
68 | CN(C)S(=O)(=O)c1cccc(NC(=S)Nc2ccc(Cl)cc2Cl)c1 | 1 (active)
69 | Cc1ccc(OCC(=O)N/N=C\c2ccc(-c3cccc(C(=O)O)c3)o2)c(C)c1 | 0
70 | O=C(Nc1nc(=O)c2ccccc2s1)c1ccccc1 | 1 (active)
71 | CCCCC(=O)N1CCCC(c2nc3c(nnn3Cc3cc(C)ccc3C)c(=O)[nH]2)C1 (configuration not stated) | 0
72 | Cc1cccc(C(=O)N2CCC(Cc3ccccc3)CC2)c1[N+](=O)[O-] | 0

From PubChem BioAssay AID623868 (Vanderbilt High Throughput Screening Facility, 2012)
